Only some compounds are listed: those with a hit (about 4.6% of all), similar ones and a draw of the others.
USP7 inh = blocks human USP7 ubiquitin-rhodamine cleavage | Q93009 | purified USP7, Ub-rhodamine cleavage fluorescence | inhibition, % at 20 µM | 0.3% of 47,000 active
UCHL1 block = inhibitors of human UCHL1 deubiquitinase | P09936 | purified UCHL1, Ub-rhodamine cleavage fluorescence | 0.2% of 47,000 active | inhibition, % at 20 µM | AID 1645859
USP8 inh = inhibitors of human USP8 deubiquitinase | P40818 | purified USP8, Ub-rhodamine cleavage fluorescence, 30 min | inhibition, % at 20 µM | 4.2% of 47,000 active | AID 1645853
USP10 inh = human USP10 deubiquitinase inhibition; purified USP10, Ub-rhodamine fluorescence, 60 min; inhibition, % at 20 µM; 1.1% of 47,000 active; AID 1645856
Target sequence (Q14694 whole entry, looked up): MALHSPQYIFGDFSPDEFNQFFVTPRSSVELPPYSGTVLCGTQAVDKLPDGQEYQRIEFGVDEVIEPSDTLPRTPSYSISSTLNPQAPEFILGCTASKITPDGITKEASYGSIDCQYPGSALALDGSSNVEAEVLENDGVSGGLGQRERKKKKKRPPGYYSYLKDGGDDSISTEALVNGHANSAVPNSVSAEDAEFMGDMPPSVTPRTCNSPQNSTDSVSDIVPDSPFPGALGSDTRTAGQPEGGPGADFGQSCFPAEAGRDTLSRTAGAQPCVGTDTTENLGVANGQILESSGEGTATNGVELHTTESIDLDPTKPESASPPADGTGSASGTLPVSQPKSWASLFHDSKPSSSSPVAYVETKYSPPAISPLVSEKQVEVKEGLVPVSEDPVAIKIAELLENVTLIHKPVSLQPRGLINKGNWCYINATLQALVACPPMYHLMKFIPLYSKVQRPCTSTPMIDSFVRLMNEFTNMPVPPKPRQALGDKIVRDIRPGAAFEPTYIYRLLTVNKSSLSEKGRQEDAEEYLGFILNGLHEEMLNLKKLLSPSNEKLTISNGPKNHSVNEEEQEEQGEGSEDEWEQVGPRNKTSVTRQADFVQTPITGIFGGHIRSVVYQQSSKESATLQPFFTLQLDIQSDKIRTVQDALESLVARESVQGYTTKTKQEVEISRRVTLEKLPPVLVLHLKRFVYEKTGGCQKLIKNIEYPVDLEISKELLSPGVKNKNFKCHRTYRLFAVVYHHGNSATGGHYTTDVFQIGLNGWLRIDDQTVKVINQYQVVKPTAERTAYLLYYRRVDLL
Hits are given with their value; 0 = inactive; - = no result shown. Rule as the data show it: active = inhibition above about 30%; inactive = the rest.

SMILES | USP7 inh | UCHL1 block | USP8 inh | USP10 inh
COc1ccc(NC(=O)COc2ccccc2C#N)cc1S(=O)(=O)Nc1ccccc1Cl | 0 | 0 | 0 | 0
Cc1cc(S(=O)(=O)N2CCC(c3c(C)[nH]c4ccccc34)CC2)ccc1F | 0 | 0 | 0 | 0
O=C(Cn1cc(C(=O)C2CC2)c2ccccc21)NCCOc1ccc(Cl)cc1 | 0 | 0 | 32 | 0
Cn1ccc(-c2nc3ccccc3[nH]2)n1 | 0 | 0 | 30 | 0
O=c1[nH]c(-c2ccncc2)nc2c1CCN(Cc1cccn1-c1cccnc1)C2 | 0 | 0 | 58 | 0
N#Cc1cc2c([nH]c1=O)CC(c1ccccc1)C/C2=N\Nc1ccccc1 (configuration not stated) | 0 | 0 | 51 | 0
Cc1ccc(S(=O)(=O)N(CC(C)C)C2CCS(=O)(=O)C2)cc1 (configuration not stated) | 0 | 0 | 0 | 0
O=C(Nc1cc(F)c2nc(N3CCOCC3)ccc2c1)C1CC1 | 0 | 0 | 59 | 0
O=C(NCc1ccccc1Cl)C1Oc2ccccc2NC1=O (configuration not stated) | 0 | 0 | 0 | 0
Cc1nn2c(C)c(C(=O)NCc3ccc4c(c3)OCO4)cnc2c1-c1ccccc1 | 0 | 0 | 0 | 0
Cc1ccc(C(=O)c2cn(CC(=O)Nc3ccccc3)c3ccccc3c2=O)cc1 | 0 | 0 | 97 | 46
CCC(C)(C)C1CCC2(CC1)N=C(N)Nc1nc3ccccc3n12 (configuration not stated) | 0 | 0 | 0 | 0
CCCn1c(=O)c2sccc2n2c(CCC(=O)N3CCc4ccccc4C3)nnc12 | 0 | 0 | 87 | 0
CCc1cccc(N2C(=O)c3ccccc3C2C(=O)NCc2ccccc2OC)c1 (configuration not stated) | 0 | 0 | 32 | 0
Cc1ccc(-c2nc(CNC(=O)c3coc(C4CC4)n3)no2)cc1 | 0 | 0 | 0 | 0
O=C(O)c1ccccc1C(=O)Nc1ccc(SC(C(=O)Nc2cccc(Cl)c2)c2ccccc2)cc1 (configuration not stated) | 0 | 0 | 0 | 52
O=C1Nc2ccccc2C2(CCN(S(=O)(=O)c3ccccn3)CC2)O1 | 0 | 0 | 0 | 0
COc1ccc(OC)c(C(=O)Nc2ccc3c(c2)NC(=O)C(C)O3)c1 (configuration not stated) | 0 | 0 | 0 | 0
CCOC(=O)c1cnc(Nc2cc(OC)ccc2OC)c2ccccc12 | 0 | 0 | 0 | 0
Cn1ccc2ccn(CC(=O)Nc3cccc(Cl)c3)c(=O)c21 | - | 0 | 0 | 0
COc1ccc(S(=O)(=O)N2CCc3ccccc32)cc1C(=O)Nc1ccc2[nH]c(=O)[nH]c2c1 | 0 | 0 | 73.3 | 31.4
Cc1ccc(-c2cc(-c3ccc(F)cc3)[nH]c(=O)c2C#N)cc1 | 0 | 0 | 0 | 0
COc1ccccc1-c1cc(NC(C)=O)c2ncc(-c3ccc(S(C)(=O)=O)cc3)n2c1 | 0 | 0 | 69 | 0
O=C(CSc1nnc2ccc(-c3ccccc3)nn12)Nc1ccc(F)cc1 | 0 | 0 | 0 | 0
Cc1cccc(C)c1NC(=O)C1(NC(=O)c2ccc(Br)cc2)CCCCC1 | 0 | 0 | 43 | 0
SMILES | USP7 inh | UCHL1 block | USP8 inh | USP10 inh
CCOc1ccc(-n2c(SCC(=O)Nc3ccc(C)cc3)nnc2-c2c[nH]c3ccccc23)cc1 | 0 | 0 | 97 | 71
Cc1ccc2c(c1)[C@]1(C(=O)N2)N2CCC[C@H]2[C@@H](C(=O)c2ccccc2)[C@]12C(=O)Nc1ccccc12 | 0 | 0 | 0 | 0
O=C(c1cc(-c2ccccc2)n[nH]1)N1CCC(Nc2cccnc2)C1 (configuration not stated) | 0 | 0 | 58 | 0
CCc1ccc(NS(=O)(=O)c2ccc(-c3cnc(C)o3)cc2)cc1 | 0 | 0 | 0 | 0
FC(F)(F)c1ccc(Nc2nnnc3ccccc23)cc1 | 60 | 0 | 64 | 47
Cc1ccc(C(=O)/C=C/c2ccc3c(c2)OCCO3)c(OCc2ccccc2)c1 | 0 | 0 | 0 | 0
COCCNC(=O)c1ccnn1-c1ccc2ccc(-c3cccnc3)cn12 | 0 | 0 | 0 | 0
CC(C)(C)c1cc2nc3c(c(=O)n2[nH]1)CN(Cc1ccc(Br)s1)CC3 | 0 | 0 | 40.1 | 0
Cc1csc(NC(=O)c2c[nH]c3ccc(F)cc3c2=O)n1 | 0 | 0 | 85 | 46
CN(CCCNC(=O)c1cccc2c1SCCC2=O)c1ccccc1 | 0 | 0 | 40.2 | 0
COc1ccc(NC(=O)CCc2nc3sc4c(c3c(=O)[nH]2)CCCCC4)cc1 | 0 | 0 | 32 | 0
Cc1ccccc1CNC(=O)c1cccc(-c2cnc(N3CCCC3)nc2)c1 | 0 | 0 | 0 | 0
O=C(O)c1ccc(NCc2nc3ccccc3n2Cc2ccccc2F)cc1 | 0 | 0 | 0 | 0
O=C(NC1CCCCC1)C(c1ccccc1)N(C(=O)c1cccs1)c1ccc2c(c1)OCO2 (configuration not stated) | 0 | 0 | 0 | 0
Cc1csc(SCc2cc(=O)c(OC(=O)c3cccc(F)c3)co2)n1 | 0 | 0 | 60.7 | 0
Cc1ccc(Cn2c(=O)n(CCC(=O)NCCc3ccccc3)c(=O)c3ccccc32)cc1 | 0 | 0 | 34 | 0
Cc1ccc(Cl)cc1-n1ncc2c1ncn1nc(C3CCCCC3)nc21 | 0 | 0 | 70 | 0
O=C(Oc1ccc(F)cc1)c1cc(-c2ccc3c(c2)OCCO3)on1 | 0 | 0 | 55 | 0
O=c1cc(C(F)(F)F)c2sc(N3CCCC3)nc2[nH]1 | 0 | 0 | 0 | 0
COC1CCN([C@@H]2[C@@H](O)[C@H](Oc3ccccc3)C[C@H]2N)CC1 | 0 | 0 | 0 | 0
COc1ccc(CCN2COc3c(cc(Cl)c4cccnc34)C2)cc1OC | 0 | 31 | 97 | 0
O=C(CSc1nccn1-c1cccc(C(=O)Nc2ccccc2)c1)Nc1ccccc1F | 0 | 0 | 51 | 0
CCn1c(SCC(=O)NC2CCCCC2)nc2ccccc21 | 0 | 0 | 0 | 0
CCCC(=O)N(Cc1ccc(-c2ccc(F)cc2)o1)C1CCS(=O)(=O)C1 (configuration not stated) | 0 | 0 | 0 | 0
CCOc1ccc(-c2ccc3nnc(SCC(=O)Nc4ccc(F)cc4)n3n2)cc1 | 0 | 0 | 78 | 38
CC(=O)c1cc(-c2ccc(F)cc2)n(CC(=O)Nc2cccc(C)c2C)c1C | 0 | 0 | 41 | 35
CSc1ccc([C@H]2[C@@H](C(=O)O)c3ccccc3C(=O)N2Cc2ccc(F)cc2)cc1 | 0 | 0 | 0 | 0
COc1ccc(OC)c(NC(=O)Cn2cnc3c(c(C)c(C)n3-c3ccccc3)c2=O)c1 | 0 | 0 | 32 | 0
O=C(Nc1ccc(O)cc1)c1cccn2c(-c3ccccc3F)nnc12 | 0 | 0 | 56 | 0

Screens from PubChem BioAssay.
